# The whole screen tested about 310,000 compounds, of which about 14,000 (4.5%) showed an effect of 50% or more. The effect is printed as a negative number. Shown is part of a subset that was picked to be rich in strong results.
# Molecular target: human ether-à-go-go-related gene (hERG) potassium channel (human, UniProt Q12809)
# Test: primary screen, population patch clamp on CHO cells stably expressing hERG; higher = less effect of the substance
# 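Further: peak tail current of the secondary pulse compared with the same well before compound.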
# human ether-à-go-go-related gene (hERG) potassium channel, sequence (Q12809 whole entry, looked up): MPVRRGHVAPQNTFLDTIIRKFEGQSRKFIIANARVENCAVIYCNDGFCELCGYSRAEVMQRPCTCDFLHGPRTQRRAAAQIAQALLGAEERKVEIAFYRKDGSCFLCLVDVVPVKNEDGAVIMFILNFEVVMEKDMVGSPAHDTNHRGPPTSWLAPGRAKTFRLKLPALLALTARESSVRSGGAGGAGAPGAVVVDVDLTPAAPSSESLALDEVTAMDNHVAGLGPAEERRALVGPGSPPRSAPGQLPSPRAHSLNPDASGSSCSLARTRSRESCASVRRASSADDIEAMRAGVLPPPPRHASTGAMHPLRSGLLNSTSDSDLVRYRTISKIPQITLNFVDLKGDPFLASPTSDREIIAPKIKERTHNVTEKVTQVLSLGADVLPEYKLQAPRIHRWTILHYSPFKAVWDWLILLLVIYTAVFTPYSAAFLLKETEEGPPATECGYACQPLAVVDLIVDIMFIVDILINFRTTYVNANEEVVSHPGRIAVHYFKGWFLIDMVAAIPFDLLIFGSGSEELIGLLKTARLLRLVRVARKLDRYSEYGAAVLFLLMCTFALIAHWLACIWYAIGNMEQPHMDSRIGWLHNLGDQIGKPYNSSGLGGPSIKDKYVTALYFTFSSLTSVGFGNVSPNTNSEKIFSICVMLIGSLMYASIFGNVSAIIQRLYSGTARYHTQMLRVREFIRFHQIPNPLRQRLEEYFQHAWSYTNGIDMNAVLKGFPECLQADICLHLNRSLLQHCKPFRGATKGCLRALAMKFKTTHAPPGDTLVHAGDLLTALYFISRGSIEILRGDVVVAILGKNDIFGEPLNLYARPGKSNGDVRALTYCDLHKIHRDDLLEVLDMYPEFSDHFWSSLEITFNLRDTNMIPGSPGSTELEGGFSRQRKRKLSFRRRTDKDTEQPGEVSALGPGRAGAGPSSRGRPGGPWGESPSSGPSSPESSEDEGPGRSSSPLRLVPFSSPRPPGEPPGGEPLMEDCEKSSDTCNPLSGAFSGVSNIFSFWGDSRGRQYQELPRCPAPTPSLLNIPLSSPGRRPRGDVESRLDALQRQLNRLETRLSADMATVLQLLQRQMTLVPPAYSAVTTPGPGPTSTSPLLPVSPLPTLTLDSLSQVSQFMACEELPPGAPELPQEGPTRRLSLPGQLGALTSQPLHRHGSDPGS
row,SMILES,"hERG current change (%, negative = inhibition) at 10uM"
1,CCn1c(CNC(=O)COc2ccc(C(C)C)cc2)nnc1SCC(=O)Nc1cc(F)ccc1C,-65.7%
2,COc1ccc(-c2csc(N(CCCN(C)C)C(=O)c3ccccc3F)n2)cc1.Cl,-35.3%
3,Cc1ccc(C2(c3ccccc3)NC(=O)N(CC(=O)NCc3ccco3)C2=O)cc1C (stereo not shown),-50.4%
4,N#CC(C#N)C(c1ccsc1)c1c(-c2ccccc2)[nH][nH]c1=O (stereo not shown),-3.36%
5,O=C(NCc1ccc(F)cc1)C1Cc2ccccc2CN1C(=O)c1ccco1 (stereo not shown),-42.1%
6,CC1CCN(C(=O)c2[nH]cnc2C(=O)N2CCN(C(=O)OC(C)(C)C)CC2)CC1,19%
7,C=CCNC(=O)CN1CCC(n2c(C)nc3cc(C(F)(F)F)ccc32)CC1,-62.1%
8,CN(C)Cc1c(O)ccc2occ(C(O)c3ccccc3)c12 (stereo not shown),-2.08%
9,CC(C)CNC(=S)N1CCC(NC(=O)C23CC4CC(CC(C4)C2)C3)CC1,-7.73%
10,CC(C)(C)SCCNC(=O)c1ccc(CN2CCc3ccccc3C2)cc1,-35.1%
11,CN(CCc1ccccn1)C(=O)c1ccc(OC2CCN(CCc3ccccc3)CC2)cc1,-58.5%
12,COc1ccc(NC(=O)N(CCCN(C)C)Cc2cc3cc(OC)ccc3[nH]c2=O)cc1,-38.5%
13,Cc1ccccc1OCCNC(=O)CSc1ccc(C(F)(F)F)cc1[N+](=O)[O-],10.6%
14,COc1cc(Cl)c(C)cc1NC(=O)CN1CCCCCC1,-0.067%
15,COc1ccc([N+](=O)[O-])cc1Nc1c2ccccc2nc2ccccc12,9.54%
16,C=CCn1c(SCC(=O)Nc2sccc2C(N)=O)nc2sc(CC)cc2c1=O,-1.95%
17,O=C(Cn1c(-c2cscn2)nc2ccccc21)Nc1ccc(Cl)cc1,-7.59%
18,Nc1nc(CN2CCc3ccccc3C2)nc(Nc2ccccc2)n1,-51%
19,COc1ccc(-c2sc(Nc3ccccc3)n[n+]2-c2ccccc2)cc1Br.[Cl-],-48.7%
20,COCCn1c(SCc2nc3ccccc3c(=O)[nH]2)nnc1-c1ccncc1,-4.64%
21,CCOc1ccc(CNc2ccc3c(c2)ncn3C(C)(C)C)cc1,-58.6%
22,CC(NC(=O)c1ccc(N(C)C)c([N+](=O)[O-])c1)c1ccc(-n2ccnc2)cc1 (stereo not shown),-62.9%

row,SMILES,"hERG current change (%, negative = inhibition) at 10uM"
1,Cc1sc2nc(CN3CCCCC3)nc(N3CCN(C(=O)c4ccco4)CC3)c2c1C,-75%
2,CCOc1cc(N2CCOCC2)c(OCC)cc1NC(=O)CN1C(=O)N(C)C2(CCCCC2)C1=O,-23.5%
3,C=C1CCN(c2ccc(C(=O)NCc3ccc(OC)cc3)cc2[N+](=O)[O-])CC1,-7.55%
4,Cc1cc(C)cc(NC(=O)CN2CCC(C(=O)c3ccccc3)CC2)c1,-48.6%
5,CCCC(=O)Nc1cccc(NC(=O)c2cccc([N+](=O)[O-])c2C)c1,-12.8%
6,COc1ccc(CNc2nc3ccccc3n2C)c(O)c1,1.38%
7,O=C(c1cncc(Br)c1)N1CCN(c2ccc(N3CCOCC3)nn2)CC1,-2.06%
8,Cc1c(-c2ccc(/C=N/NC(=O)C(=O)Nc3ccccc3F)o2)cccc1[N+](=O)[O-],21.1%
9,COC(=O)C1=C(c2ccc(F)cc2OCc2ccccc2)C[C@@H]2CC[C@H]1N2C(=O)N1CCCCC1,-9.9%
10,O=C(Nc1ccc(C(=O)O)cc1)/C(=C\c1ccc([N+](=O)[O-])cc1)NC(=O)c1ccc(Br)cc1,7.58%
11,CCN(CC)S(=O)(=O)c1ccc(NC(=O)CO/N=C(\N)c2ccccc2)cc1,-16.6%
12,CCNc1nc(NCC)nc(OCC(=O)O)n1,7.6%
13,CN(C)c1ccc2c3c(ccc(N(C)C)c13)COC2,-34.8%
14,CCN1CCN(CC(=O)Nc2sc3c(c2C#N)CCC3)CC1,-18.1%
15,CN(Cc1ccccc1)CC(O)COc1ccc(CNCCc2ccncc2)cc1 (stereo not shown),-17.5%
16,Cc1nc2ccc([N+](=O)[O-])cc2c(=O)n1Cc1ccc([N+](=O)[O-])cc1,-76.8%
17,CC(=O)N1CCC(=NNc2ncc(C(F)(F)F)cc2Cl)CC1,2.73%
18,O=c1c2ccccc2nc2n1C(CBr)CS2 (stereo not shown),15.6%
19,c1ccc(-c2ccccc2OCCCCn2ccnc2)cc1,-26.4%
20,O=C(c1ccc(F)cc1)N1C2CCC1CC(O)(c1ccc(F)cc1)C2 (stereo not shown),-20.6%
21,CC1CC(C)CN(CCCNC(=O)Cn2cccc2C(=O)c2ccccc2)C1 (stereo not shown),-63.1%
22,CN(C)S(=O)(=O)N1CCN(C(=O)N2CCCCCC2)CC1,-12.2%

row,SMILES,"hERG current change (%, negative = inhibition) at 10uM"
1,CCn1ccnc1CN(C)Cc1cn(-c2ccccc2)nc1-c1ccc(OC)cc1F,-44.9%
2,Cc1ccc(CSCc2nnc(SCC(=O)N3CCN(c4ccccc4)CC3)n2C)cc1,-54%
3,Cc1ccc(S(=O)(=O)N2CCN(C(=O)c3cccc(-n4cccc4)c3)CC2)cc1,-51.3%
4,COc1cccc(-c2ccc(=O)n(CC(=O)Nc3ccc(C(=O)N4CCCC4)cc3)n2)c1,-15.4%
5,CCn1c(/C=C/N(C(C)=O)c2ccccc2)[n+](CCCS(=O)(=O)[O-])c2cc(Cl)c(Cl)cc21,19.9%
6,CCCSc1nc2c(c(=O)n(C)c(=O)n2C)n1Cc1ccc(C)cc1,-3.8%
7,Cc1nc2c(sc3nc4c(cc32)COC(C)(C)C4)c(=O)n1Cc1ccccc1,-10.6%
8,CCn1nc(C(=O)OCC(=O)NC(C)C)c2ccccc2c1=O,8.88%
9,COc1cccc(C2NC(CC(C)C)(C(=O)O)C3C(=O)N(Cc4ccccc4)C(=O)C23)c1O (stereo not shown),10.2%
10,Cc1cccc(C(=O)NC(=S)NNC(=O)Cc2ccccc2)c1,3.66%
11,CCOc1ccc(-c2cnc(NCc3cccc4ccccc34)n2CCOC)cc1.O=C(O)C(=O)O,-58.8%
12,C=C1C[C@H]2[C@@H]3C=C(C)C4=CC(=O)CC[C@]4(C)[C@H]3CC[C@]2(C)[C@@]1(OC(C)=O)C(C)=O,-21.2%
13,COc1cccc(N2CCN(C3CC(=O)N(c4ccc(Cl)c(Cl)c4)C3=O)CC2)c1 (stereo not shown),-0.0262%
14,CC(=O)NN1C(=O)c2ccccc2NC1c1ccc([N+](=O)[O-])o1 (stereo not shown),8.22%
15,COC(=O)[C@H]1[C@H]2C[C@H]3c4[nH]c5ccccc5c4CCN3C[C@@H]2CC[C@@H]1O,-12.5%
16,CCN1C(=S)N[C@@H](c2cccs2)C(C(=O)OC)=C1C,4.42%
17,Cc1ncoc1C(=O)N1CCCC(C(=O)Nc2cccc(-c3ccc(F)cc3)c2)C1 (stereo not shown),-36.4%
18,CC(=O)c1cnc2n(c1=O)CCS2,27.8%
19,COc1ccc2c(c1)CC/C(=C/c1ccco1)C2=O,10.7%
20,CCCc1nnc(SCC(=O)N2CCOCC2)n1CC1CCCO1 (stereo not shown),23.6%
21,CCOc1cccc(=O)c2c(C)n(Cc3ccccc3)c(C)c12,11.8%
22,CC1(c2nnc(-c3cccc(Cl)c3)o2)CC(c2ccc(F)cc2)=NO1 (stereo not shown),-8.47%

row,SMILES,"hERG current change (%, negative = inhibition) at 10uM"
1,COc1ccccc1C(=O)Nc1ccnn1C1CCN(C(=O)C(C)(C)C)CC1,-50.4%
2,Cc1ccc(OCCn2cc(/C=N/NC(=O)c3ccncc3)c3ccccc32)cc1,-7.64%
3,COc1ccc(OCc2cc(C(=O)N3CCN(CC(=O)N(C)C)CC3)no2)c(Cl)c1,-13.4%
4,CCN(CC)c1ccc(CNc2nc3ccccc3n2CC)cc1,-23.5%
5,COc1cccc(NC(=O)CN(C)C(=O)CSCc2nc3scc(-c4cccs4)c3c(=O)[nH]2)c1,-16.2%
6,CCc1ccc(C(=O)N/N=C(\C)c2ccncc2)s1,-11.1%
7,N#CCCN1CCCc2cc(N=Nc3ccc(C(F)(F)F)cc3)ccc21,13.4%
8,[Cl-].c1ccc(-c2c[nH]c3[n+]2CCCCC3)cc1,-2.27%
9,Cc1n[nH]c(C)c1CCN.Cl,12.9%
10,Cc1ccc(C(C(=O)NC2CCCC2)N(C(=O)c2csnn2)C2CCCC2)o1 (stereo not shown),-4.91%
11,CCN(CC(=O)Nc1c(F)cccc1F)C(=O)c1ccc2ccccc2n1,-19.6%
12,O=C(NCC1(N2CCCCC2)CCCCC1)c1ccc(NS(=O)(=O)c2ccc(F)cc2)cc1,-42.9%
13,Cc1cccc(C)c1OCc1cc(C(=O)N2CCN(c3ccccc3)CC2C)no1 (stereo not shown),7.3%
14,CCc1cc(=O)oc2cc(OC(C)C(=O)NCCCn3ccnc3)ccc12 (stereo not shown),9.41%
15,Clc1ccc(CNc2nc(N3CCOCC3)nc(N3CCOCC3)n2)cc1,-20%
16,O=C(Cc1ccccc1)Nc1c2c(nn1-c1cccc(Cl)c1)CS(=O)(=O)C2,-76.2%
17,Clc1ccc(-c2csc(=Nc3cccnc3)n2CCCn2ccnc2)cc1Cl,-67.3%
18,CN1CCc2c1nc1ccccc1c2N.O=C(O)c1cc([N+](=O)[O-])ccc1Cl,-9.41%
19,COc1ccc2nc(C)cc(Nc3ccccc3O)c2c1.Cl,-20.3%
20,Cc1ccc(C(=O)NCC(=O)O)s1,23.8%
21,O=C(c1ccco1)c1cn(Cc2ccccc2)c2ccccc12,-6.75%
22,Nc1ccc(C(=O)NC23CC4CC(CC(C4)C2)C3)cc1,16.3%
